PubChem BioAssay (Tox21)
Records with an inconclusive call do not appear. A number with no mark means an inactive call. Calls come from the whole dose curve; as a rule, active = well fitted activation curve with a large enough effect in the repeat runs; inconclusive = weak or mixed curves; inactive = flat fitted curve, though single readings scatter.

Assay: A CellTox Green Cytotoxicity Assay to monitor cytotoxicity in HEK293 cells - 8 hour (AID 1224884); note: nearly all actives have a fitted effect of over 35% in size
Settings: CellTox Green fluorescence; series mostly up to 76.8 µM; cytotoxicity increase: at the top concentration
Text: National Center for Advancing Translational Sciences [NCATS]
NIH Chemical Genomics Center [NCGC]
U.S. Environmental Protection Agency [EPA]
National Institutes of Environmental Health Sciences [NIEHS]
National Toxicology Program [NTP]
Cell-based models are critical for drug discovery. Determining the natural cytotoxic effects resulting from test compounds is an essential research activity. A CellTox Green Cytotoxicity Assay to monitor cytotoxicity in real time of continues cell culture during 40 hours of the compound treatment was used to screen Tox21 10K library compounds in Hek293 cells. CellTox Green Cytotoxicity Assay is a nonlytic, homogeneous, biofluorescent method to measure cytotoxicity in cell culture after experimental manipulation. The assay system uses a proprietary asymmetric cyanine dye that is excluded from viable cells but preferentially stains the dead cell's DNA. […] Viable cells produce no appreciable increases in fluorescence. Therefore, the fluorescence signal produced by the binding interaction with dead cell DNA is proportional to cytotoxicity.
The mixture of Hek293 cell suspension and reagents were dispensed at 600cells/6 ul/well in 1536-well tissue culture treated black solid bottom plates using a Multidrop dispenser. After the assay plates were incubated at a 37 C/5% CO2 incubator for 5 hours, 23 nL of compounds dissolved in DMSO, positive and negative controls was transferred to the assay plate by a pintool work station. The plates were incubated at 37 C for 40 hours. The fluorescence intensity were measured at 0h, 8h, 16h, 24h, 32h and 40h time points using ViewLux plate reader during compound treatment.
% is set by controls: 0 for no effect and ±100 for the full control effect.

Row | SMILES | cytotoxicity increase
1 | Nc1nc(-c2ccccc2)c(Br)c(=O)[nH]1 | 0.197% [at 35.3 µM]
2 | Cc1ccnc(N)c1 | 2.29%
3 | O=C1CCCCO1 | -0.596%
4 | CC(=O)O[C@@H]1CC2CCC1(C)C2(C)C (stereo not given in full) | -19.5%
5 | CCC(C)C(C)=O (stereo not given) | 1.16%
6 | COC(C)(OC)OC | 0.288%
7 | COc1c2occc2c(OC)c2c(=O)cc(C)oc12 | 0.995% [at 35.3 µM]
8 | COC(=O)c1cc(Cl)cc(Cl)c1 | 0.795%
9 | CCCCOCC(C)O (stereo not given) | -13.9%
10 | CSc1cnccn1 | -11.6%
11 | COC(=O)/C=C\C(=O)O | 0.981%
12 | CN1C[C@@H]2C[C@H]1CN2c1cc2c(cc1F)c(=O)c(C(=O)O)cn2C1CC1 | -14% [at 15.8 µM]
13 | CC(C)[C@H]1CC[C@H](C)C[C@@H]1O | -0.84%
14 | CC/C=C\CCOC(=O)c1ccccc1O | -12%
15 | Cc1ccccc1C(N)=O | -0.942%
16 | Cc1ccc(C)c([N+](=O)[O-])c1 | -0.57%
17 | CCCC(=O)OC/C=C(\C)CCC=C(C)C | 29.8%
18 | [O]=[Mo](=[O])=[O] | -27.3% [at 15.8 µM]
19 | CC(CO)(CO)CO | 24.2%
20 | c1ccc(B(c2ccccc2)c2ccccc2)cc1 | -4.6%

Row | SMILES | cytotoxicity increase
21 | C=C(C)[C@@H]1CC=C(C)C(=O)C1 | -1.58%
22 | C=CC/C=C/C | -4.58%
23 | CCOCCOCC | -1.46%
24 | Cn1c(=O)c2[nH]c(Br)nc2n(C)c1=O | -15.1% [at 35.3 µM]
25 | CNCCS(=O)(=O)O | 2.68%
26 | CC1(C)Cc2cccc(N)c2O1 | 0.23%
27 | CC1=NN(c2ccc(S(=O)(=O)O)cc2)C(=O)C1 | -0.381%
28 | CCCCCCCCCCOC(C)=O | 19.1%
29 | COCCc1ccccn1 | -7.37% [at 35.3 µM]
30 | CC(C)=CCC/C(C)=C/COC=O | 3.09%
31 | CC(C)(CO)C(O)C(=O)NCCCO (stereo not given) | 0.567%
32 | CC(C)C1OCCN1CCOC(=O)NCCCCCCNC(=O)OCCN1CCOC1C(C)C (stereo not given) | -7.46%
33 | CC(=O)O[Si](C)(OC(C)=O)OC(C)=O | -8.6%
34 | CCCC(CC)c1ccccc1 (stereo not given) | 10%
35 | CC1(C)Oc2ccc(C#N)cc2[C@@H](N2CCCC2=O)[C@@H]1O | 0.112% [at 35.3 µM]
36 | CO[Si](CCCn1c(=O)n(CCC[Si](OC)(OC)OC)c(=O)n(CCC[Si](OC)(OC)OC)c1=O)(OC)OC | -7.24% [at 35.3 µM]
37 | O=C1NC(c2ccccc2)(c2ccccc2)C(=O)N1COP(=O)(O)O | -12.6% [at 35.3 µM]
38 | COc1cc2c(cc1OC)CN(C(=O)[C@H](C)N[C@@H](CCc1ccccc1)C(=O)O)[C@H](C(=O)O)C2 | -12.3% [at 35.3 µM]
39 | CCNC(=O)NCc1cccc(Cl)c1 | -22.4% [at 35.3 µM]
40 | C=C(C)c1cccc(C(C)(C)N=C=O)c1 | -4.95%
